From ChEMBL document CHEMBL5308504, “Tm Shift (DSF) assay results for EUbOPEN Chemogenomics Library” (2023)
Several values for one entry are separate records, joined by “and”; a condition that tells them apart may be missing. Equal entries are not always repeated.

Legend:
[1] = molecular target: Bromodomain-containing protein 4 (Homo sapiens) (UniProt O60885); conditions: Compound concentration 20.0 uM, Protein concentration 2.0 uM, Result type QC Liability
[2] = molecular target: T1, Transcription intermediary factor 1-alpha (Homo sapiens) (UniProt O15164); conditions: Compound concentration 20.0 uM, Protein concentration 2.0 uM, Result type QC Liability
T1 sequence (whole entry): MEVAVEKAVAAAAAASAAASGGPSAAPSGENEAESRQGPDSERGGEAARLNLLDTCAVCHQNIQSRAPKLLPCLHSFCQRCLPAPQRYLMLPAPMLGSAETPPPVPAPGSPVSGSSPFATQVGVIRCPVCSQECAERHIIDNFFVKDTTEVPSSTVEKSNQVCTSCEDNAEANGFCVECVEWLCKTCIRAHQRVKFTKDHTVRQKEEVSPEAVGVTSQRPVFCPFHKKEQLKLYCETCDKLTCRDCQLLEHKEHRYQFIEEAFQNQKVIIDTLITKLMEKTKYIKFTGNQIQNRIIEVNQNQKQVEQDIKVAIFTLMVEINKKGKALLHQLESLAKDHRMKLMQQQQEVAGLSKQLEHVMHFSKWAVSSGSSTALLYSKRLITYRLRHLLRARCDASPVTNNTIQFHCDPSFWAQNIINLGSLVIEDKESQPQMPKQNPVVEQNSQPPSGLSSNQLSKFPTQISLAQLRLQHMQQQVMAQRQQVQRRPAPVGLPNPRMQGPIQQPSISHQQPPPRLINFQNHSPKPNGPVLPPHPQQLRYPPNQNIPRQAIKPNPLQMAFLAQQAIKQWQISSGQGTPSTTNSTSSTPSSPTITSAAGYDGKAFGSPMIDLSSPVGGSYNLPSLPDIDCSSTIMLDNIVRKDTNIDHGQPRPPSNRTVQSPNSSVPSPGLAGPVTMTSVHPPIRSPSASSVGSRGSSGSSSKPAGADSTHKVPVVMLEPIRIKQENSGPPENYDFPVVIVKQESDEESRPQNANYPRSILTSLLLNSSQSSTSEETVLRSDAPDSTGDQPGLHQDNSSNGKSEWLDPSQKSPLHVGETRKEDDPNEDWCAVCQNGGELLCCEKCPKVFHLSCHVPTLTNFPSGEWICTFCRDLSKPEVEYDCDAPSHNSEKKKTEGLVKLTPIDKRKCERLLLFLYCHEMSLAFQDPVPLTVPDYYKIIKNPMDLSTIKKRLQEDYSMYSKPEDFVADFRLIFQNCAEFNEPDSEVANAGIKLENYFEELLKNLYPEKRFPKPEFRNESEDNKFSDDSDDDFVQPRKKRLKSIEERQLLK

Compound `CC(C)(C)c1cc(NC(=O)c2csc(Nc3ccc(Cl)cc3)n2)no1` has a ΔTm [1] of -0.97 °C and a ΔTm [2] of 0.11 °C.

Work on `COCCNC1CCC(Nc2cc(-c3csc(NCC4(C#N)CCOCC4)n3)c(Cl)cn2)CC1` (stereo unspecified) yielded a ΔTm [1] of -0.18 °C and a ΔTm [2] of -2.77 °C.

With `CC[C@@H](CO)Nc1nc(Nc2cccc(NC(=O)C(C)(C)C)c2)ncc1F` the ΔTm [1] was -2.22 °C and the ΔTm [2] was 0.33 °C.

With `COc1cc2nc(-c3cc(F)ccc3O)nc(N[C@@H]3CNC[C@H]3C(C)(C)O)c2cc1OC` the ΔTm [1] was 1.15 °C and the ΔTm [2] was -1.27 °C.

`CN1CCC(F)(Cn2cnc(-c3ccc(F)cn3)c2-c2ccnc3[nH]ccc23)CC1` was tested, and the ΔTm [1] was -2.6 °C and the ΔTm [2] was -2.99 °C.

`CCOCCn1cc(C(=O)Nc2ccc(-n3nc(-c4cccnc4)cc3C(F)(F)F)cn2)ccc1=O` was tested, and the ΔTm [1] was -2.09 °C and the ΔTm [2] was 0.27 °C.

`O=C(Nc1ccccc1C(=O)O)c1cc(S(=O)(=O)c2ccccc2)ccc1Cl` showed a ΔTm [1] of 2.09 °C and a ΔTm [2] of 0.36 °C.

In the case of `Cc1c(NC(=O)COc2ccc(Cl)cc2C(=O)c2cc(F)cc(C(F)(F)F)c2)ccc(C(=O)O)c1F`, the ΔTm [1] is reported as -0.11 °C and -0.42 °C and the ΔTm [2] is reported as 0.4 °C and 0.46 °C.

With `CCN1C(=O)N(c2c(F)c(OC)cc(OC)c2F)Cc2cnc3[nH]c(CN4CCOCC4)cc3c21` the ΔTm [1] was -1.4 °C and the ΔTm [2] was -3.85 °C.

With `C[C@@H]1COCCN1c1cc(=O)n2c(n1)N(Cc1cncc(Cl)c1)[C@H](C(F)(F)F)CC2` the ΔTm [1] was -0.07 °C and the ΔTm [2] was -0.61 °C.

For `O=C(O)c1ccc(OCCCc2ccc(OCCCCOC3CCCCC3)cc2)c(C(=O)NC2CCCC(C(=O)O)C2)c1` (stereo unspecified), the ΔTm [1] was 0.35 °C and the ΔTm [2] was 0.3 °C.

Compound `COc1ccc(COc2ccc(Cc3cnc(N)nc3N)cc2OC)cc1` has a ΔTm [1] of -1.17 °C and a ΔTm [2] of -1.22 °C.

`CNc1[nH]c(Nc2ccc(C(=O)N3CCOCC3)cc2OC)nc2ncc(Cl)c1-2` was tested, and the ΔTm [1] was -0.77 °C and the ΔTm [2] was -2.36 °C.

`COc1ccccc1-c1cc(Nc2cccc(CS(N)(=O)=O)c2)ncn1` showed a ΔTm [1] of -0.36 °C and a ΔTm [2] of -0.57 °C.

With `C[C@H](NC(=O)c1cnc2n1[C@](C)(Cc1ccc(C#N)cc1)C(=O)N2c1cc(Cl)c(F)c(Cl)c1)C(=O)NC1(c2ccccn2)CC1` the ΔTm [1] was 5.21 °C and the ΔTm [2] was 0 °C.

`CCN(C)C(=O)c1ccc2c(c1)NC(=O)/C2=C(\NC1CCN(C)CC1)c1ccccc1` gave a ΔTm [1] of 0.55 °C and a ΔTm [2] of 0.21 °C.

For `Cc1cc2c(cc(C(=O)N[C@H](CO)c3ccc(S(=O)(=O)CC(=O)O)cc3)n2C)c(Cl)c1Cl`, the ΔTm [1] was 2.14 °C and the ΔTm [2] was -0.18 °C.

Work on `C=C(F)C(=O)N1CCN(c2nc(OC[C@@H]3CCCN3C)nc3c2CCN(c2cccc4cccc(Cl)c24)C3)C[C@@H]1CC#N` yielded a ΔTm [1] of 0.05 °C and a ΔTm [2] of -0.78 °C.

Compound `C=CC(=O)Nc1cccc(C)c1Nc1ncc2cc(-c3c(Cl)c(OC)cc(OC)c3Cl)ccc2n1` has a ΔTm [1] of 0.13 °C and a ΔTm [2] of 0 °C.

With `CC[C@@H](C(=O)OC)n1c(=O)c2ccccc2n(Cc2cn(C)c3cccc(C)c23)c1=O` the ΔTm [1] was 1.22 °C and the ΔTm [2] was 0.71 °C.

For `NC(=O)C1CCCc2c1[nH]c1ccc(Cl)cc21` (stereo unspecified), the ΔTm [1] was -1.42 °C and the ΔTm [2] was -1.04 °C.

`CNC(=O)c1c[nH]c2ccc(Nc3nccc(-c4ccccn4)n3)cc12` showed a ΔTm [1] of -1.78 °C and a ΔTm [2] of -0.94 °C.

`CN[C@@H](C)C(=O)N[C@H]1CN(C(=O)CC(C)C)CC[C@H]2CC[C@@H](C(=O)NC(c3ccccc3)c3ccccc3)N2C1=O` showed a ΔTm [1] of -2.41 °C and a ΔTm [2] of -2.26 °C.

`Cn1ncc(NC(=O)c2nc(-c3c(F)cccc3F)sc2N)c1N1CC[C@@H](N)[C@H](F)CC1` was tested, and the ΔTm [1] was -1.02 °C and the ΔTm [2] was -1.63 °C.

In the case of `CN(C1CCc2c(c3ccccc3n2CC(=O)O)C1)S(=O)(=O)c1ccc(F)cc1` (stereo unspecified), the ΔTm [1] is reported as -1.34 °C and the ΔTm [2] is reported as -0.54 °C.

Work on `CC1CNCCc2c1nc1ccnn1c2N1CC(C(=O)N2CCC(C)(C)C2)C1` (stereo unspecified) yielded a ΔTm [1] of -3.66 °C and a ΔTm [2] of 0.37 °C.

`Cn1cc(C(=O)O)c2ccc(N3CCC(OCc4c(-c5c(Cl)cccc5Cl)noc4C4CC4)CC3)cc21` showed a ΔTm [1] of -1.74 °C and a ΔTm [2] of -2.91 °C.

For `CN1C(=O)c2ccccc2N(C)c2nc(Nc3cnn(C4CCNCC4)c3)ncc21`, the ΔTm [1] was 3.95 °C and the ΔTm [2] was -1.94 °C.

`Cc1cn([C@@H](C)CC#N)c(=O)c2cc(Cn3nc(C(F)F)cc3Cl)nn12` was tested, and the ΔTm [1] was -0.88 °C and the ΔTm [2] was -2.22 °C.

For `Cc1cc(=O)oc2cc(NC(=O)[C@H](Cc3ccc(I)cc3)NC(=O)[C@H]3N[C@@H]4CC[C@H]3C4)ccc12`, the ΔTm [1] was -0.26 °C and the ΔTm [2] was 0.3 °C.

`O=C(NC[C@@H]1[C@H]2CN(C(=O)OCc3cc(C(F)(F)F)cc(C(F)(F)F)c3)C[C@@H]12)c1ccc2[nH]nnc2c1` was tested, and the ΔTm [1] was 2.07 °C and the ΔTm [2] was 1.3 °C.

`CC(C)(O)c1cn(-c2ccc(-c3cccc(S(C)(=O)=O)c3)cc2)c(C(C)(C)c2ccccc2Cl)n1` was tested, and the ΔTm [1] was -4.36 °C and the ΔTm [2] was -3.39 °C.

For `CC1=C(C(=O)OCCO)[C@@H](c2ccc(C#N)cc2)NC(=O)N1c1cccc(C(F)(F)F)c1`, the ΔTm [1] was 0.01 °C and the ΔTm [2] was 0.4 °C.

With `O=C(O)CCCCN(CCc1cc(F)ccc1OCc1ccc(-c2ccc(C(F)(F)F)cc2)cc1)Cc1ccc(C(=O)O)cc1` the ΔTm [1] was 0.73 °C and the ΔTm [2] was -0.3 °C.

`CC(=O)Nc1nc(CN2CCC[C@H](Cc3cc(C)nc(C)c3)C2)cs1` gave a ΔTm [1] of 0.35 °C and a ΔTm [2] of -1.42 °C.

With `CS(=O)(=O)NC(=O)CCC/C=C\C[C@H]1C(=O)C[C@@H](O)[C@@H]1/C=C/[C@@H](O)COc1ccccc1` the ΔTm [1] was -2 °C and the ΔTm [2] was -0.45 °C.

For `CC(C)Nc1ncnc2cc(OCc3cccc([S@@](C)(=N)=O)c3)c(Br)cc12`, the ΔTm [1] was 0.34 °C and the ΔTm [2] was 0.14 °C.

Compound `CCN1C(=O)c2cc(C)ccc2N(C)c2ncccc21` has a ΔTm [1] of -1.19 °C and a ΔTm [2] of 0.2 °C.

`CCN(C(=O)CO)[C@H]1CN(/C(=N\C#N)Nc2cccc(OC(F)F)c2)N=C1c1ccc(Cl)c(Cl)c1` showed a ΔTm [1] of 3.5 °C and a ΔTm [2] of 0.3 °C.

Work on `Cc1ncsc1-c1ccc(CNC(=O)[C@@H]2C[C@@H](O)CN2C(=O)[C@@H](NC(=O)CCCCNC(=O)c2ccc(-c3ccc(N4CCN(C)CC4)c(NC(=O)c4c[nH]c(=O)cc4C(F)(F)F)c3)cc2)C(C)(C)C)cc1` yielded a ΔTm [1] of -6.12 °C and a ΔTm [2] of -1.25 °C.

For `COc1cc(-c2cn(C)c(=O)c3cnccc23)cc(OC)c1CN(C)C`, the ΔTm [1] was -0.83 °C and the ΔTm [2] was 0.37 °C.

`CN(C)C(=O)Cn1cc(-c2ccc(-c3nnc4ccccn34)cc2)cn1` gave a ΔTm [1] of -1.96 °C and a ΔTm [2] of 0.35 °C.

`NC(=O)c1sc2nc(N3CCC(NC[C@H](O)c4ccccn4)CC3)cc(C(F)(F)F)c2c1N` was tested, and the ΔTm [1] was -3.3 °C and the ΔTm [2] was -3.39 °C.

`Cc1cn([C@H](C)CC#N)c(=O)c2cc(Cn3nc(C(F)F)cc3Cl)nn12` gave a ΔTm [1] of -1.08 °C and a ΔTm [2] of -1.23 °C.

Work on `CCc1cnn2c(NCc3ccc[n+]([O-])c3)cc(N3CCCCC3CCO)nc12` (stereo unspecified) yielded a ΔTm [1] of -0.63 °C and a ΔTm [2] of -2.72 °C.

`N#CN1CC[C@@H](C(=O)Nc2nc3c(s2)CN(C(=O)CN=[N+]=[N-])CC3)C1` gave a ΔTm [1] of -1.95 °C and a ΔTm [2] of -0.82 °C.

`C[C@@]1(Cc2ccc(C#N)cc2)C(=O)N(c2cc(Cl)cc(Cl)c2)c2ncc(C(=O)NC3(c4nc(C5CCC5)no4)CC3)n21` showed a ΔTm [1] of 10.3 °C and a ΔTm [2] of 0.39 °C.

`O=C(O)CCCCCC[C@@H]1C(=O)NC(=O)N1CCC(O)C1CCCCC1` (stereo partly specified) gave a ΔTm [1] of -1.84 °C and a ΔTm [2] of -0.56 °C.
